About 79,000 compounds went through this panel and 15% of them were active in at least one assay; those are over-represented in the sample as a whole. Active and inactive are the calls of the source. No stated cut-off is given here; in the data, active means growth inhibition above about 70%; inactive means the rest.
Assays:
[1] = NCI Yeast Anticancer Drug Screen. Data for the rad52 strain (AID 147);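 further: 0% = growth of vehicle-treated control cultures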; conditions: S. cerevisiae rad52 mutant growth inhibition, hits give high values
In short: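 Genetically altered yeast (DNA damage repair defect) treated with compound; inhibition calculated relative to vehicle.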

[2] = NCI Yeast Anticancer Drug Screen. Data for the wt1 strain (AID 149);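 further: 0% = growth of vehicle-treated wt1 cultures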; conditions: S. cerevisiae wt1 strain (SPY 50644) growth inhibition, hits give high values
In short: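 wt1 yeast, compound-treated; % growth inhibition vs vehicle control.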

[3] = NCI Yeast Anticancer Drug Screen. Data for the rad50EPP+ strain (AID 151);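 further: 0% = growth of vehicle-treated control cultures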; conditions: S. cerevisiae rad50 mutant strain, hits give high values
In short: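 Strain rad50EPP+; compound exposure; % growth inhibition vs vehicle.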

[4] = NCI Yeast Anticancer Drug Screen. Data for the mgt1 strain (AID 153); conditions: S. cerevisiae mgt1 mutant growth inhibition, hits give high values
In short: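 Read-out: yeast growth inhibition vs vehicle control. Strain mgt1, drawn from a panel altered in DNA damage repair or cell cycle control.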

[5] = NCI Yeast Anticancer Drug Screen. Data for the rad50 strain (AID 155);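 further: 0% = growth of vehicle-only cultures of the same strain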; conditions: S. cerevisiae rad50 strain growth inhibition, hits give high values
In short: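 Genetically altered yeast (DNA repair pathway); compound treatment; growth inhibition vs vehicle ctrl.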

[6] = NCI Yeast Anticancer Drug Screen. Data for the mec2-1 strain (AID 157); conditions: S. cerevisiae mec2-1 strain, hits give high values
In short: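 Cells of the genetically defined mec2-1 yeast strain are incubated with test compound. Inhibition of growth is calculated against vehicle-treated controls.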

[7] = NCI Yeast Anticancer Drug Screen. Data for the sgs1 mgt1 strain (AID 161);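 further: 0% = growth of cultures given vehicle only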; conditions: S. cerevisiae sgs1 mgt1 strain, hits give high values
In short: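 Read-out: growth inhibition vs vehicle controls. Cells: mutant yeast strain deficient in DNA damage repair.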

[8] = NCI Yeast Anticancer Drug Screen. Data for the CLN2oe strain (AID 163);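 further: 0% = growth of vehicle-only control cultures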; conditions: S. cerevisiae CLN2oe strain, hits give high values
In short: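 Strain altered in cell-cycle control, incubated with compound; growth compared to solvent-treated controls.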

[9] = NCI Yeast Anticancer Drug Screen. Data for the cln2 rad14 strain (AID 165);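 further: 0% = growth equal to vehicle treated cultures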; conditions: S. cerevisiae cln2 rad14 strain, hits give high values
In short: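 The screen exposed genetically defined yeast (cln2 rad14) to test compounds and scored growth inhibition relative to vehicle-treated controls.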

[10] = NCI Yeast Anticancer Drug Screen. Data for the bub3 strain (AID 167); conditions: S. cerevisiae bub3 mutant strain, hits give high values
In short: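 Yeast carrying a defined mutation is treated with each compound, and growth is compared with that of vehicle-exposed cells to give inhibition.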

[11] = NCI Yeast Anticancer Drug Screen. Data for the wt2 strain (AID 169);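 further: 0% = growth of vehicle-treated yeast cultures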; conditions: S. cerevisiae wt2 strain growth inhibition, hits give high values
In short: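 Steps: yeast strain treated with compound; growth recorded; inhibition calculated relative to cultures given vehicle alone.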

[12] = NCI Yeast Anticancer Drug Screen. Data for the mlh1 strain (AID 171);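 further: 0% = growth of vehicle-treated control cultures of the same strain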; conditions: S. cerevisiae mlh1 strain growth inhibition, hits give high values
In short: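 Yeast screen: mutant strain plus compound, growth scored against vehicle control wells.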

[13] = NCI Yeast Anticancer Drug Screen. Data for the sgs1 strain (AID 173);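 further: 0% = growth of vehicle-only control cultures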; conditions: S. cerevisiae sgs1 mutant, hits give high values
In short: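 Inhibition of yeast growth served as the measure. The mutant strain was treated with each compound, and growth was normalised to cultures receiving vehicle alone.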

[14] = NCI Yeast Anticancer Drug Screen. Data for the mlh1 rad18 strain (AID 175); conditions: S. cerevisiae mlh1 rad18 strain growth inhibition, hits give high values
In short: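 Compound-treated yeast growth, normalised to vehicle controls. Strain bears defined DNA repair mutations.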

[15] = NCI Yeast Anticancer Drug Screen. Data for the rad18 strain (AID 177); conditions: S. cerevisiae rad18 mutant growth inhibition, hits give high values
In short: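 Inhibition values reflect reduced yeast growth compared with vehicle-treated controls, using a strain engineered with a DNA damage repair defect.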

[16] = at 5.0 µM (retest, dose inferred, filed as 0.5)
[17] = at 50.0 µM (retest, dose inferred, filed as 5.0)

Measured: growth inhibition

CC(C)OC(=O)Nc1ccc2nc(-c3cscn3)[nH]c2c1
active: [1]; at 100.0 µM 87% | [4]; at 100.0 µM 98% | [5]; at 100.0 µM 90% | [6]; at 100.0 µM 81% | [7]; at 50.0 µM 76% | [10]; [17] 81% | [10]; at 100.0 µM 97% | [11]; at 100.0 µM 97% | [12]; at 100.0 µM 96% | [13]; at 100.0 µM 97% | [14]; [17] 87% | [14]; at 50.0 µM 93.1% | [15]; at 100.0 µM 97%
inactive: [1]; at 1.2 µM -3% | [1]; at 3.7 µM -5% | [1]; at 11.0 µM -3% | [1]; at 33.0 µM 1% | [2]; at 1.2 µM -1% | [2]; at 3.7 µM 3% | [2]; at 11.0 µM -1% | [2]; at 33.0 µM -2% | [2]; at 100.0 µM 50% | [3]; at 1.2 µM 9% | [3]; at 3.7 µM 16% | [3]; at 11.0 µM 23% | [3]; at 33.0 µM 31% | [3]; at 100.0 µM 44% | [4]; at 1.2 µM -5% | [4]; at 3.7 µM -7% | [4]; at 11.0 µM -15% | [4]; at 33.0 µM 4% | [5]; at 1.2 µM -1% | [5]; at 3.7 µM -1% | [5]; [16] -4% | [5]; at 11.0 µM -3% | [5]; at 33.0 µM 10% | [5]; [17] 51% | [5]; at 50.0 µM 17.8% | [6]; at 1.2 µM 2% | [6]; at 3.7 µM 5% | [6]; [16] -4% | [6]; at 11.0 µM 8% | [6]; at 33.0 µM 16% | [6]; [17] 23% | [6]; at 50.0 µM -3.75% | [7]; [16] 1% | [7]; [17] 39% | [8]; at 1.2 µM -8% | [8]; at 3.7 µM -20% | [8]; at 11.0 µM -18% | [8]; at 33.0 µM -13% | [8]; at 100.0 µM 56% | [9]; [16] 8% | [9]; [17] 19% | [9]; at 50.0 µM 12.8% | [10]; at 1.2 µM -3% | [10]; at 3.7 µM -2% | [10]; [16] -1% | [10]; at 11.0 µM 4% | [10]; at 33.0 µM 25% | [10]; at 50.0 µM 7.85% | [11]; at 1.2 µM -1% | [11]; at 3.7 µM -2% | [11]; at 11.0 µM -4% | [11]; at 33.0 µM 2% | [12]; at 1.2 µM 1% | [12]; at 3.7 µM 1% | [12]; at 11.0 µM 3% | [12]; at 33.0 µM 16% | [13]; at 1.2 µM 2% | [13]; at 3.7 µM 3% | [13]; at 11.0 µM 8% | [13]; at 33.0 µM 18% | [14]; [16] 11% | [15]; at 1.2 µM -2% | [15]; at 3.7 µM -4% | [15]; at 11.0 µM -3% | [15]; at 33.0 µM 4%

CCOC(=O)C(Br)C(Br)c1ccccc1Cl (stereo unspecified)
inactive: [1]; at 1.2 µM 6% | [1]; at 3.7 µM 23% | [2]; at 1.2 µM -4% | [2]; at 3.7 µM 7% | [2]; at 11.0 µM 46% | [3]; at 1.2 µM 24% | [3]; at 3.7 µM 62% | [4]; at 1.2 µM 0% | [4]; at 3.7 µM 14% | [4]; at 11.0 µM 61% | [5]; at 1.2 µM 5% | [5]; at 3.7 µM 17% | [5]; [16] 23% | [5]; at 11.0 µM 68% | [6]; at 1.2 µM 0% | [6]; at 3.7 µM 12% | [6]; [16] 30% | [6]; at 11.0 µM 47% | [7]; [16] 46% | [8]; at 1.2 µM -2% | [8]; at 3.7 µM 3% | [8]; at 11.0 µM 47% | [9]; [16] 13% | [10]; at 1.2 µM -1% | [10]; at 3.7 µM 7% | [10]; [16] 22% | [10]; at 11.0 µM 47% | [11]; at 1.2 µM -2% | [11]; at 3.7 µM 22% | [12]; at 1.2 µM 9% | [12]; at 3.7 µM 23% | [13]; at 1.2 µM 10% | [13]; at 3.7 µM 34% | [14]; [16] 39% | [15]; at 1.2 µM 10% | [15]; at 3.7 µM 29%
active: [1]; at 11.0 µM 83% | [1]; at 33.0 µM 99% | [1]; at 100.0 µM 99% | [2]; at 33.0 µM 99% | [2]; at 100.0 µM 99% | [3]; at 11.0 µM 96% | [3]; at 33.0 µM 99% | [3]; at 100.0 µM 99% | [4]; at 33.0 µM 99% | [4]; at 100.0 µM 99% | [5]; at 33.0 µM 99% | [5]; [17] 99% | [5]; at 50.0 µM 99.7% | [5]; at 100.0 µM 99% | [6]; at 33.0 µM 99% | [6]; [17] 100% | [6]; at 50.0 µM 99.8% | [6]; at 100.0 µM 99% | [7]; [17] 99% | [7]; at 50.0 µM 99.8% | [8]; at 33.0 µM 99% | [8]; at 100.0 µM 99% | [9]; [17] 99% | [9]; at 50.0 µM 99.4% | [10]; at 33.0 µM 98% | [10]; [17] 99% | [10]; at 50.0 µM 99.8% | [10]; at 100.0 µM 99% | [11]; at 11.0 µM 93% | [11]; at 33.0 µM 99% | [11]; at 100.0 µM 99% | [12]; at 11.0 µM 92% | [12]; at 33.0 µM 99% | [12]; at 100.0 µM 99% | [13]; at 11.0 µM 94% | [13]; at 33.0 µM 99% | [13]; at 100.0 µM 99% | [14]; [17] 99% | [14]; at 50.0 µM 99.5% | [15]; at 11.0 µM 89% | [15]; at 33.0 µM 99% | [15]; at 100.0 µM 99%

— PubChem BioAssay (NCI)
